Data reported in PubChem BioAssay AID743025 (Vanderbilt Specialized Chemistry Center, 2013).
Unmarked numbers belong to inactive results. Active and inactive are the calls of the source.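 Rule for the calls: active = IC50 below 10 µM at human M5 in a calcium flux test, acting as a negative modulator; inactive = the rest.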

The compounds below were run against Muscarinic acetylcholine receptor M5 (Homo sapiens) (UniProt P08912) (assay: inhibition of ACh-evoked M5 calcium signal – cell-based, single concentration, human M5 (AID 743025)). Conditions: CHO-K1 hM5, ACh EC80 calcium flux, Fluo-4; at 10 µM; hits give low values.
Sequence of Muscarinic acetylcholine receptor M5 (Homo sapiens) (P08912 whole entry, looked up): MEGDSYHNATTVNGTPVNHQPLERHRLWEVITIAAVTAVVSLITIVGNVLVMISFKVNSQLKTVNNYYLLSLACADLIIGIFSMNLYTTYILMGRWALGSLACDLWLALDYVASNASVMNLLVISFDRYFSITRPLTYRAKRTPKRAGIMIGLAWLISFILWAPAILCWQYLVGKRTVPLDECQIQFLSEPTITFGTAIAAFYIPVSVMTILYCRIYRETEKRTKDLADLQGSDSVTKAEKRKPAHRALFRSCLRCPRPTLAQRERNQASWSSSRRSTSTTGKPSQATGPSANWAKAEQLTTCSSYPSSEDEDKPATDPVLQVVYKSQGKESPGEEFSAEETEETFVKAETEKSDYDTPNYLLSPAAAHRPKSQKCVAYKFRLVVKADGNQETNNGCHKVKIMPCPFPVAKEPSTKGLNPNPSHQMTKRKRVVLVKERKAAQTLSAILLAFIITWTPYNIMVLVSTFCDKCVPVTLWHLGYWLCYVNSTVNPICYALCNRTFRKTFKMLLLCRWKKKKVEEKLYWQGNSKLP

Compound	activity remaining
O=C(c1ccccc1)N1CCN(C(=O)c2ccccc2)C1c1ccccc1	85.3%
Cc1ccc(C23c4ccccc4C(=O)N2CCN3C(=O)c2ccc(OC(F)(F)F)cc2)cc1 (configuration not stated)	6.55% (active)
O=C(c1cc(F)cc(F)c1)N1CCN2C(=O)c3ccccc3C12c1ccccc1 (configuration not stated)	4.21% (active)
Cc1ccc(C23c4ccccc4C(=O)N2CCN3C(=O)c2cccc(C(F)(F)F)c2)cc1 (configuration not stated)	28.8% (active)
CC(C)(C)NC(=O)N1CCN2C(=O)c3ccccc3C12c1ccccc1 (configuration not stated)	83.8%
Cc1ccc(C23c4ccccc4C(=O)N2CCN3C(=O)c2ccc(C(F)(F)F)cc2)cc1 (configuration not stated)	28.6% (active)
O=C1c2ccccc2C2(c3ccc(F)cc3)NCCN12 (configuration not stated)	77.6%
Cc1ccc(C(=O)N2CCCN3C(=O)c4ccccc4C23c2ccc(Cl)cc2)cc1 (configuration not stated)	74.8%
Cc1ccc(C(=O)N2CCN3C(=O)c4ccccc4C23c2ccccc2)cc1 (configuration not stated)	70.2%
O=C(c1ccc(SC(F)(F)F)cc1)N1CCCN2C(=O)c3ccccc3C12c1ccc(Cl)cc1 (configuration not stated)	78.5%
O=C(c1cccs1)N1CCN2C(=O)c3ccccc3C12c1ccccc1 (configuration not stated)	79.5%
O=C(c1ccccc1)N1CCCN2C(=O)c3ccccc3C12c1ccc(Cl)cc1 (configuration not stated)	82.5%
Cc1ccc(C23c4ccccc4C(=O)N2CCN3C(=O)c2ccc(F)c(F)c2)cc1 (configuration not stated)	0.51% (active)
COc1cc(C(=O)N2CCN3C(=O)c4ccccc4C23c2ccc(Cl)cc2)cc(OC)c1OC (configuration not stated)	63.4%
COc1ccc(C23c4ccccc4C(=O)N2CCN3C(=O)c2ccc(F)cc2)cc1 (configuration not stated)	62.4%
O=C(c1ccc(C(F)(F)F)cc1)N1CCCN2C(=O)c3ccccc3C12c1ccc(Cl)cc1 (configuration not stated)	75.7%
C=CCN1C[C@H](C)N2C(=O)c3ccccc3[C@@]12c1ccc(Cl)cc1	64.3%
O=C(Nc1ccc(Cl)cc1)N1CCN2C(=O)c3ccccc3C12c1ccccc1 (configuration not stated)	78.2%
O=C(c1ccccc1)c1ccccc1C(=O)N1CCN(C(=O)c2ccccc2)CC1	85.5%

Compound	activity remaining
O=C(c1ccc(SC(F)(F)F)cc1)N1CCN2C(=O)c3ccccc3C12c1ccccc1 (configuration not stated)	1.05% (active)
O=C(c1cccc(F)c1)N1CCN2C(=O)c3ccccc3C12c1ccccc1 (configuration not stated)	86%
CN(C(=O)c1ccccc1)C(c1ccccc1)c1ccccc1	84.3%
CS(=O)(=O)c1ccc(C23c4ccccc4C(=O)N2CCN3C(=O)c2ccc(F)c(F)c2)cc1 (configuration not stated)	77.3%
COc1ccc(C23c4ccccc4C(=O)N2CCN3C(=O)c2cccc(F)c2)cc1 (configuration not stated)	57.4% (active)
O=C(Nc1cccc(C(F)(F)F)c1)N1CCN2C(=O)c3ccccc3C12c1ccccc1 (configuration not stated)	76.4%
Cc1ccccc1C(=O)N1CCN2C(=O)c3ccccc3C12c1ccccc1 (configuration not stated)	50.5% (active)
COc1ccc(C23c4ccccc4C(=O)N2CCN3C(=O)c2ccc(C(F)(F)F)cc2)cc1 (configuration not stated)	48% (active)
CCCN1C(=O)c2ccccc2C1c1ccccc1 (configuration not stated)	86.1%
COc1ccccc1NC(=O)N1CCN2C(=O)c3ccccc3C12c1ccccc1 (configuration not stated)	86.6%
Cc1ccc(C23c4ccccc4C(=O)N2CCN3C(=O)c2ccc(SC(F)(F)F)cc2)cc1 (configuration not stated)	10.9% (active)
CN(C)c1ccc(C(=O)N2CCN3C(=O)c4ccccc4C23c2ccc(Cl)cc2)cc1 (configuration not stated)	82.9%
O=C(c1ccc(OCc2ccccc2)cc1)N1CCN2C(=O)c3ccccc3C12c1ccccc1 (configuration not stated)	75.1%
O=C(c1ccc(OC(F)(F)F)cc1)N1CCN2C(=O)c3ccccc3C12c1ccc(F)cc1 (configuration not stated)	69.4%
O=C(c1ccc(F)cc1)N1CCN2C(=O)c3ncccc3C12c1ccccc1 (configuration not stated)	65.2%
CC(C)(C)C(=O)N1CCN2C(=O)c3ccccc3C21c1ccccc1 (configuration not stated)	83.6%
O=C(c1ccc(C(F)(F)F)cc1)N1CCN2C(=O)c3ncccc3C12c1ccccc1 (configuration not stated)	72.2%
O=C(c1ccc(Cl)cc1)N1CCCN2C(=O)c3ccccc3C12c1ccccc1 (configuration not stated)	54% (active)
